# Assay outcomes deposited in PubChem BioAssay by National Center for Advancing Translational Sciences (NCATS).
# Rab9 prom act – qHTS Assay for Rab9 Promoter Activators; Huh7 Rab9 promoter-luciferase reporter, luminescence, 24 h; AID 485297, 2010; Potency, µM (highest dose often 9.22 µM), for the others: at the highest dose activation, negative = inhibition, usual class: activators; 320,000 compounds, 2.8% hits; note: % of control where 0% means no effect; nearly all actives have a fitted effect of over 60% in size
#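 Huh7 cells stably carrying a Rab9 promoter-luciferase reporter, 1500 cells per well in OP-MEM I with 10% FBS, treated with compound 24 hours at 37C. Luciferase activity read by luminescence after 10 minutes with Amplite reagent.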
# ELG1 genotox – qHTS screen for small molecules that induce genotoxicity in human embryonic kidney (HEK293T) cells expressing luciferase-tagged ELG1. HEK293T ELG1-luciferase reporter, luminescence, 16 h. Potency, µM (series often up to 46 µM), inactives show at the highest dose activity change, positive = activation, actives largely listed as activators. 330,000 compounds, 1.3% hits. AID 504466, 2011; note: % of control where 0% means no effect; nearly all actives have a fitted effect of over 60% in size
#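 ELG1-luciferase HEK293T cells, 2,000/well; compound pinned in; 16 hr, 37 °C, 5% CO2; ONE-Glo, 30 min RT; luminescence on CCD imager.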
# SMN2 splice enh – qHTS Assay for Enhancers of SMN2 Splice Variant Expression; HEK293 SMN2-luciferase splicing reporter, luminescence, 30-36 h; Potency, µM (titrated, usually from 46.1 µM), for inactives: top-dose activity change, positive = activation, hits mostly activators; 210,000 compounds, 2.8% hits; note: % of control where 0% means no effect; nearly all actives have a fitted effect of over 55% in size
#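 HEK293 cells carry an SMN2 minigene-luciferase reporter in which exon 7 inclusion puts luciferase in frame. Cells were seeded at 2000 cells/well, attached for 10-12 hours, then exposed to compounds for 30-36 hours at 37C before ONE-Glo luminescence.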
# NPC1 prom act – qHTS Assay for NPC1 Promoter Activators; Potency, µM (top dose mostly 9.22 µM), for the others: at the highest dose activation, most hits filed as activators; 320,000 compounds, 2.4% hits; Huh7 NPC1 promoter luciferase reporter, 24 h; note: % of control where 0% means no effect; nearly all actives have a fitted effect of over 60% in size
#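 Huh7 cells stably carrying NPC1 promoter–luciferase, plated in Opti-MEM with 10% FBS for 2 h, were exposed to compound in DMSO for 24 h at 37 °C; luciferase reagent was added for 10 min and luminescence read.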
# FLuc modulator – qHTS profiling assay for firefly luciferase inhibitor/activator using purifed enzyme and Km concentrations of substrates (counterscreen for miR-21 project); Luciferin 4-monooxygenase (Photinus pyralis), P08659; Potency, µM (doses to about 57.5 µM), without a hit: at the top dose activity change, negative = inhibition, actives largely listed as inhibitors; AID 588342, 2011; 360,000 compounds, 6.9% hits; purified FLuc, Km substrates, luminescence inhibition;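 note: plate controls were vehicle for no effect and reference inhibitor for full effect; nearly all actives have a fitted effect of over 55% in size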
# Target sequence (P08659 whole entry, looked up): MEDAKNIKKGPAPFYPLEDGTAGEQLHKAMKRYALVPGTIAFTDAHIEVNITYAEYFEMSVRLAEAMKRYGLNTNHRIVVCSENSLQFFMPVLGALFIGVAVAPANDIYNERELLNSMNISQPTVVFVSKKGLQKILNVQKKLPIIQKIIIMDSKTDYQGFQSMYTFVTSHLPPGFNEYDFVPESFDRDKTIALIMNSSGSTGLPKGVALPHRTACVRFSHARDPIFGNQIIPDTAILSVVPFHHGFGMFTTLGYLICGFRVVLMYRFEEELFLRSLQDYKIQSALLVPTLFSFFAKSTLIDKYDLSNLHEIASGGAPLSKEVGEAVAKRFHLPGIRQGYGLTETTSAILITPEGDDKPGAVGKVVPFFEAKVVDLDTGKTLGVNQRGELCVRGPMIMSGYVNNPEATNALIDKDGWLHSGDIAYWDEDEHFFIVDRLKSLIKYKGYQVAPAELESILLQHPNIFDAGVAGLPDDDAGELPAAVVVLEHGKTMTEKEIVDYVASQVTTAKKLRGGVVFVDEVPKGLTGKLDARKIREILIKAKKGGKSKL
#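 Biochemical qHTS of compounds, final roughly 60 µM downward over six points, against 10 nM purified firefly luciferase using Km concentrations of substrates (10 uM D-luciferin, 10 uM ATP) in Tris acetate pH 7.5 buffer; luminescence output.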
# Numbers without * were called inactive; ? = inconclusive; . = no result given; [ ] = dose if it differs, or a comment. In the library only some 7.4% were active in any assay of this set; here they are far more common. Calls come from the whole dose curve; as a rule, active = well fitted curve in the direction sought with a large enough effect; inconclusive = small, poorly fitted or top-dose-only effect, or another doubt; inactive = no such curve, though single readings can be large; an effect the other way counts as inactive or inconclusive. Potency is the fitted concentration of half-maximal effect.
SMILES,Rab9 prom act,ELG1 genotox,SMN2 splice enh,NPC1 prom act,FLuc modulator
CCc1ccc(OCC(=O)Nc2cc(-c3nc4cc(C)ccc4o3)ccc2C)cc1,.,.,4%,.,?
Cc1ccc(NC(=O)CSCn2nnc3c(=O)[nH]c(Cc4ccc(F)cc4)nc32)c(C)c1,.,.,-2%,.,-14%
CCn1c(CN2CCCCC2)nc2cc(NC(=O)COc3ccccc3C(C)(C)C)ccc21,.,.,.,.,-6%
CNS(=O)(=O)c1cccc(C(=O)OCC(=O)Nc2ccc(-c3nc4ccc(C)cc4s3)cc2)c1,?,0.73µM*,1.1µM*,0.5µM*,4.8µM*
Cc1ccc(-c2ccc(SCC(=O)Nc3nonc3C)nn2)cc1,?,?,6%,?,12µM*
Cc1ccc(-c2noc(CNC(=O)c3ccc(C)c(Cl)c3)n2)cc1,.,.,1%,.,-3%
COc1ccc(CCC(=O)Nc2ccc(-c3noc(-c4ccc(OC)c(OC)c4)n3)cc2)cc1,?,?,11µM*,?,0%
O=C1CCC(=O)N1c1ccc(-c2nc3ccccc3s2)cc1,0.35µM*,?,10µM*,0.45µM*,0.54µM*
O=C(c1ccccc1)n1nc(-c2ccco2)nc1NCc1ccccc1Cl,.,.,7%,.,-9%
O=C(COc1ccccc1)OCc1cc2ccccc2[nH]c1=O,0%,-7%,-6%,-1%,21µM*
Cn1c(N=Nc2ccccc2)nc2ccccc21,0.4µM*,1.2µM*,0.63µM*,0.71µM*,0.48µM*
COc1cc2ccccc2cc1C(=O)Nc1cccc(-c2nc3cc(C)c(C)cc3o2)c1,.,.,-2%,.,1.2µM*
COc1ccc(/C=N/NC(=O)c2ccoc2C)cc1OC,?,?,13µM*,?,?
CNC(=O)c1c(Br)cnn1-c1ccc(C)cc1,3.2µM*,?,.,2.8µM*,7.6µM*
Cc1[nH]c2ccc(C(=O)N3CCCCC3)cc2c1C,3.2µM*,?,13µM*,3.2µM*,19µM*
Cc1ccc2nc(-c3ccc(NC(=O)CN4C(=O)NC(C)(c5ccc(OC(F)F)cc5)C4=O)cc3)sc2c1 (configuration not stated),1.4µM*,21µM*,.,2.5µM*,5.4µM*
COc1ccc(C(=O)N(Cc2ccccc2)c2cccc(C)c2)cc1,?,15µM*,.,?,-1%
CCCc1c(C(=O)N/N=C/C(C)=C/c2ccco2)nnn1-c1nonc1N,0%,1%,.,4%,-18%
O=C(N[C@H]1CC1c1ccccc1)c1ccc([N+](=O)[O-])cc1 (some centres not stated),0.71µM*,?,.,1.1µM*,5.4µM*
COc1cc(Cl)cc(/C=C/c2ccc3cccc(O)c3n2)c1OC,?,13%,.,?,?
Cc1nn(S(=O)(=O)c2ccc(C(C)C)cc2)c(C)c1S(=O)(=O)N1CCCCC1,.,.,.,.,-18%
COC(=O)c1cc(Nc2cc(C)c3c(O)cccc3n2)cc(C(=O)OC)c1,0%,-6%,.,10%,?
CCOc1ccc(N2C(=O)c3[nH]nc(-c4ccc(OC)cc4)c3C2c2cccs2)cc1 (configuration not stated),.,.,4%,.,-3%
COc1ccc(NC(=O)NC2CCCCCCC2)c(OC)c1,17%,13%,.,1%,?
COc1ccc(-c2nc(Cn3c(SCc4ccc(F)cc4)nc4ccncc43)c(C)o2)cc1OC,-8%,0%,-7%,-4%,13µM*
SMILES,Rab9 prom act,ELG1 genotox,SMN2 splice enh,NPC1 prom act,FLuc modulator
Cc1ccccc1C(=O)N1CC(=O)Nc2ccc(Cl)cc2C1c1ccccc1 (configuration not stated),.,.,5%,.,2%
COc1cc(/C=N/NC(=O)c2ccccn2)ccc1OC(=O)c1ccccc1Br,?,-5%,.,?,4.8µM*
OCCCNc1ncnc2c1cnn2-c1ccc(Cl)cc1,0.28µM*,?,.,0.2µM*,1.9µM*
Cn1c(N)c(C(=O)Nc2cccc(Cl)c2)c(=O)n(C)c1=O,6%,8%,.,2%,5.4µM*
CC(C)(C)C1CCc2c(C(=O)NNC(=O)CCC(=O)O)csc2C1 (configuration not stated),1%,1%,-1%,-2%,27µM*
CC(=O)c1ccc(COC(=O)c2cc3ccccc3oc2=O)cc1,6%,17%,.,-2%,17µM*
Cc1cc(Cl)ccc1OCC(=O)Nc1c(C(=O)c2ccccc2)oc2ccccc12,.,.,-4%,.,-2%
O=C(Nc1ccc2oc(=O)c(C(=O)O)cc2c1)Oc1ccccc1,.,.,-14%[9.22 µM],.,.
CCC(C)C(NC(=O)c1ccc(Cl)cc1)C(=O)O (configuration not stated),2%,0%,.,2%,3%[2.3 µM]
COCCNC(=O)c1ccccc1-c1nc(-c2ccccc2OC)no1,0%,2%,-28%,?,?
N#Cc1c(NC(=O)/C=C/c2ccco2)sc2c1CCCC2,?,2.9µM*,3.5µM*,?,4.8µM*
Cc1nnc(SCC(=O)Nc2nsc(-c3ccccc3)n2)s1,17%,-4%,16%,10%,?
CN(C(=O)c1cc2c(=O)n3ccccc3nc2n1C)C1CCCCC1,3.2µM*,4.6µM*,.,2µM*,12µM*
COc1ccc(-c2csc(NC(=S)NC(=O)c3ccco3)n2)cc1,-1%,20%,?,-3%,0%
N#Cc1c(/N=C/c2ccc(Br)s2)sc2c1CCC2,?,?,7.9µM*,?,1.9µM*
c1c[nH]c(CN2CCOCC2)n1,.,.,-20%[9.22 µM],.,.
COc1ccc(C(=O)CCC(=O)Nc2ccc(F)cc2F)cc1,.,.,.,.,-10%
Cc1snc(SCC(=O)c2ccc([N+](=O)[O-])cc2)c1C#N,?,11%,?,?,?
CC(C)OC(=O)[C@@H]1CC[C@H](C)[C@@H](CCCCO)O1,.,.,-1%,.,.
CCOC(=O)C1CCCCN1C(=O)c1oc2c(Cl)cc(C)cc2c1C (configuration not stated),4%,-1%,.,2%,12µM*
O=C(COC(=O)c1ccccc1Br)NCC1CCCO1 (configuration not stated),.,5%,.,.,.
CCc1nc2cc3sc(CC)nc3cc2s1,2µM*,9.2µM*,.,3.5µM*,8.5µM*
CC1=NN(C(N)=S)C(=O)C1N=Nc1ccc(F)cc1 (configuration not stated),3.5µM*,23µM*,.,2.5µM*,11µM*
COc1ccccc1C(=O)NNC1=NS(=O)(=O)c2ccccc21,3%,0%,.,1%,?
CC(=O)N1CCCc2cc(S(=O)(=O)N3CCCC(C(=O)NC(C)C)C3)ccc21 (configuration not stated),.,.,.,.,1%
COc1ccc(-c2cc(-c3ccccc3)c(C#N)c(S(C)=O)n2)cc1 (configuration not stated),-19%,-4%,-26%,-4%,0%
CCn1c(NCc2ccc(N(C)C)cc2)nc2ccccc21,14%,?,27%,16%,13µM*
Cc1csc(NC(=O)CSc2nnc(-c3ccccc3)o2)n1,2µM*,5µM*,11µM*,3.2µM*,-4%
